Laboratory results reported in paper PMC6212790, “How bacterial xenogeneic silencer rok distinguishes foreign from self DNA in its resident genome”.
The full ranking holds about 33,000 sequences; the median of “e-score” is about -0.037, and the highest 2% start at about 0.34. The entries come from a sample that favours the highest values as a whole.

biological target: T1, GST-Rok (full length) (Bacillus subtilis subsp. subtilis str. …, UniProt O34857 1-191); experiment: protein binding microarray; Rok is a gene silencer of Bacillus subtilis; high values mean tight binding; conditions: protein: recombinant; tags: GST (pTH5325, pDEST15-Magic modified); dsDNA, one strand shown
T1 sequence: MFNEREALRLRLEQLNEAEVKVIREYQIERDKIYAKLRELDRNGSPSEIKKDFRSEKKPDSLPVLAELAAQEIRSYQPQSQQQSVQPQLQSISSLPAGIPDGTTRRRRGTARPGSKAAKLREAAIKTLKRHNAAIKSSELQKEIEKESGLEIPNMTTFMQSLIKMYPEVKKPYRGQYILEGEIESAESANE
In short: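 Each has a 25-mer constant primer and a 35-mer variable part from a de Bruijn sequence of order 10, covering every non-palindromic 8-mer at least 32 times (palindromic 16). Preference for each 8-mer is given as a rank-based, unitless enrichment score (E-score). Its range runs from 0.5 (most favored) to −0.5 (most disfavored).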

| Sequence | binding signal [E-score] |
| --- | --- |
| ACTACTAG | 0.346 |
| AACCACGT | -0.0233 |
| GCAGAAAC | -0.0153 |
| CCTAGTCG | -0.13 |
| AAATTTAG | 0.163 |
| CGTATACA | 0.227 |
| CTCTATAA | 0.0692 |
| GAAGTTAA | 0.277 |
| CGAAACCA | -0.108 |
| ATGATTGA | 0.0352 |
| CGTGCGAG | -0.181 |
| CATAGTAA | 0.271 |
| AAGTCAAT | 0.226 |
| TAGCGGAA | 0.245 |
| CCTAGAAA | 0.0461 |
| TTCTACAA | 0.392 |
| AGTAGAAC | 0.267 |
| CTTAAAAG | -0.119 |
| ATTTTCTA | 0.397 |
| AAATCTAC | 0.398 |
| ATTTTATA | 0.41 |
| GCGTACTA | 0.082 |
| AGAACTAT | 0.381 |
| ATATGTTA | 0.395 |
| ACACTACT | 0.236 |

| Sequence | binding signal [E-score] |
| --- | --- |
| GCTAACTA | 0.341 |
| AACATACT | 0.136 |
| ACTTTTAA | 0.158 |
| CTTAATAC | 0.18 |
| CTTCGAAA | -0.139 |
| ACTTGTCT | -0.00713 |
| CCGACCAA | -0.12 |
| AAATTACT | 0.386 |
| CAATTACC | 0.133 |
| ATGTCGGC | 0.0255 |
| ACACTAGA | 0.197 |
| ATACTAAA | 0.391 |
| GCTATACA | 0.201 |
| ACTGATAA | 0.273 |
| CTATCTAC | 0.433 |
| AAATCTAA | 0.157 |
| AAATAGCC | 0.046 |
| CTGGCTCA | 0.0475 |
| ACTAGTGG | 0.00757 |
| AAAAATAC | 0.32 |
| CCCGATAC | 0.00567 |
| CCGGTCAC | -0.153 |
| ATCTACCC | 0.25 |
| AGATCTAG | 0.167 |
| CATACTCC | -0.0183 |

| Sequence | binding signal [E-score] |
| --- | --- |
| GATAGCAA | 0.189 |
| GAATGGGA | -0.15 |
| AGATATAA | 0.183 |
| ACTACTGG | 0.224 |
| CCACTAAG | -0.137 |
| TAATATAA | 0.236 |
| AATACATT | 0.252 |
| ACAAGGAA | -0.0483 |
| ACTAGAAC | 0.296 |
| CTACCTAG | 0.235 |
| AACAAATA | 0.295 |
| AAATATTA | 0.305 |
| ATAATAAC | 0.312 |
| ACGTAGAT | 0.222 |
| GACTACGA | 0.079 |
| GTAAAGAA | 0.0756 |
| CTCCGAAA | -0.0499 |
| CTAAATAG | 0.172 |
| GTCATCTA | 0.113 |
| GGTCTACA | 0.0329 |
| ACCGATAG | 0.0776 |
| TATTGAAA | 0.0126 |
| CATACCTA | 0.334 |
| ACCGGTGG | -0.196 |
| GAATATTC | 0.417 |

| Sequence | binding signal [E-score] |
| --- | --- |
| TCGGTGAA | -0.0505 |
| AATATAAT | 0.228 |
| ATTCTAGC | 0.257 |
| ATCTAATA | 0.313 |
| CTGTCTAA | -0.0397 |
| GATAGTCA | 0.0302 |
| AGATTACG | 0.17 |
| GCGTATCA | 0.0845 |
| GATAGCTA | 0.35 |
| ACTATACG | 0.0122 |
| CCAGGAGC | -0.14 |
| AACTAGTG | 0.39 |
| ACAATCGG | 0.00195 |
| CATACATA | 0.366 |
| ATTGGTAA | 0.265 |
| ACGGTAGT | 0.373 |
| ATATGTAC | 0.345 |
| GTCCTGTA | -0.0798 |
| GGATTGAC | -0.0238 |
| GTAACTAC | 0.394 |
| ACTTACAG | -0.0639 |
| GGCATCTA | -0.0204 |
| CCGCACCA | -0.082 |
| GTTTCCAA | 0.0167 |
| AATATAAC | 0.193 |

| Sequence | binding signal [E-score] |
| --- | --- |
| CTTATTGA | -0.157 |
| CAGTTGAG | -0.000936 |
| AATTGTAC | 0.341 |
| GCCAAGTA | 0.107 |
| CTAGTTTA | 0.383 |
| CTGGCAAA | -0.152 |
| ATTATAGG | 0.285 |
| ATATATCA | 0.398 |
| GTAAGAAA | 0.327 |
| CATTGGTA | 0.223 |
| CTACCATC | 0.396 |
| ATAATTAA | 0.29 |
| ATTTTCTC | 0.264 |
| CTGTAGAA | 0.345 |
| CTTGCGGC | -0.19 |
| ACAATTCT | 0.149 |
| AAATACGA | 0.118 |
| AGCCGGAT | -0.184 |
| AATAATGG | 0.103 |
| CTAGTTTC | 0.413 |
| AATGACAA | 0.16 |
| GAAGTCCC | -0.124 |
| ATATAAAA | 0.288 |
| AATACTCG | 0.085 |
| AATGTATC | 0.224 |

| Sequence | binding signal [E-score] |
| --- | --- |
| GTCCGTCA | -0.0558 |
| GTAGATAA | 0.407 |
| CGATAGTA | 0.384 |
| GAAATGTC | 0.126 |
| CAATGGTA | 0.322 |
| CCCTACTA | -0.0153 |
| AATTCTAC | 0.435 |
| ATAATTAG | 0.317 |
| AGATTTCA | 0.0391 |
| CTGGAACA | -0.0188 |
| ATATAATG | 0.303 |
| CTTCATAC | 0.0169 |
| AGTGGTCC | -0.177 |
| ACATTGTA | 0.222 |
| CTACATGA | 0.347 |
| ACTTCGGA | -0.0792 |
| AATTTACG | 0.292 |
| AGACTACC | 0.249 |
| ACTAGTTG | 0.313 |
| AATTAAAC | 0.0743 |
| CACATCGC | -0.127 |
| GCTGGAGA | -0.105 |
| CTAAGCAG | -0.152 |
| AACATTAC | 0.214 |
| CGGTGTTC | -0.0645 |

| Sequence | binding signal [E-score] |
| --- | --- |
| ACAAATAC | 0.249 |
| CAACTACC | 0.303 |
| TATATATA | 0.477 |
| AGAGGACT | -0.176 |
| ACTTACAA | 0.176 |
| GTTACGTA | 0.169 |
| TACTTCGA | 0.332 |
| ACATGTAT | 0.167 |
| ATTACGTA | 0.38 |
| AATATAGA | 0.365 |
| AAATAGAC | 0.0132 |
| AATACAAA | 0.206 |
| GACGACGC | 0.0038 |
| TAGTTTGA | 0.347 |
| GTAAATAC | 0.352 |
| GAACTACC | 0.338 |
| ATATTGTA | 0.375 |
| GGTTAGTA | 0.0365 |
| GGGCAGCA | -0.184 |
| ATGAGATA | 0.346 |
| AGCTGGGG | -0.188 |
| AATACTCA | 0.174 |
